# Source: PubChem BioAssay AID1159580 (chemical genetic matrix, 2015)
# Among all 5,500 compounds or so, about 2,000 (36%) were called active. About 18% were inconclusive and are not listed. Some of the results follow. Values without a mark were called inactive. Cut-off read from the data, not from the text of the source: active = normalized growth mostly below about 0.91 (no sharp cut-off); inconclusive = no clear call, values can overlap the other calls; inactive = mostly above about 0.92.
# Experiment: chemical genetic growth profiling, strain panel (AID 1159580);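 note: tested at 20 µM; growth read once vehicle control cultures reached saturation at 30 °C; 1 = growth at the plate median or of vehicle wells; lower values mean less growth of the strain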
# Conditions: growth OD
# [1] = S. cerevisiae deletion strains, locus YAL013W, strain DEP1, hits give low values
# [2] = S. cerevisiae deletion strains, locus YBR229C, strain ROT2, hits give low values
# [3] = S. cerevisiae deletion strains, locus YCL061C, strain MRC1, hits give low values
# [4] = S. cerevisiae deletion strains, locus YDL101C, strain DUN1, hits give low values
# [5] = S. cerevisiae deletion strains, locus YDL134C, strain PPH21, hits give low values
# [6] = S. cerevisiae deletion strains, locus YDR150W, strain NUM1, hits give low values
# [7] = S. cerevisiae deletion strains, locus YEL061C, strain CIN8, hits give low values
# [8] = S. cerevisiae deletion strains, locus YGR078C, strain PAC10, hits give low values
# [9] = S. cerevisiae deletion strains, locus YHR030C, strain SLT2, hits give low values
# [10] = S. cerevisiae deletion strains, locus YHR087W, strain rtc3, hits give low values
# [11] = S. cerevisiae deletion strains, locus YJR075W, strain HOC1, hits give low values
# [12] = S. cerevisiae deletion strains, locus YKL190W, strain CNB1, hits give low values
# [13] = S. cerevisiae deletion strains, locus YLR039C, strain RIC1, hits give low values
# [14] = S. cerevisiae deletion strains, locus YLR058C, strain SHM2 (second series), hits give low values
# [15] = S. cerevisiae deletion strains, locus YLR085C, strain ARP6, hits give low values
# [16] = S. cerevisiae deletion strains, locus YLR262C, strain YPT6, hits give low values
# [17] = S. cerevisiae deletion strains, locus YML094W, strain GIM5, hits give low values
# [18] = S. cerevisiae deletion strains, locus YMR219W, strain ESC1, hits give low values
# [19] = S. cerevisiae deletion strains, locus YMR263W, strain SAP30, hits give low values
# [20] = S. cerevisiae deletion strains, locus YNL153C, strain GIM3, hits give low values
# [21] = S. cerevisiae deletion strains, locus YNL298W, strain CLA4 (second series), hits give low values
# [22] = S. cerevisiae deletion strains, locus YNL322C, strain KRE1, hits give low values
# [23] = S. cerevisiae deletion strains, locus YNR030W, strain Alg12, hits give low values
# [24] = S. cerevisiae deletion strains, locus YOL006C, strain TOP1, hits give low values
# [25] = S. cerevisiae deletion strains, locus YPL055C, strain LGE1, hits give low values
# [26] = S. cerevisiae deletion strains, locus YPL241C, strain CIN2, hits give low values
# [27] = S. cerevisiae deletion strains, locus YPR135W, strain CTF4, hits give low values
# [28] = S. cerevisiae strains, strain wild type, hits give low values
# [29] = S. cerevisiae deletion strains, locus YJR043C, strain POL32, hits give low values
# [30] = S. cerevisiae deletion strains, locus YMR307W, strain GAS1, hits give low values
structure (smiles),measurement,setting,value
CC(C)(C)OC(=O)C(C)(C)S(=O)(=O)c1ccc(Cl)cc1,normalized growth,[1],1.01
same,normalized growth,[2],0.983
same,normalized growth,[3],0.979
same,normalized growth,[4],0.977
same,normalized growth,[5],0.995
same,normalized growth,[6],0.992
same,normalized growth,[7],1
same,normalized growth,[8],0.992
same,normalized growth,[9],0.955
same,normalized growth,[10],1.01
same,normalized growth,[11],0.973
same,normalized growth,[12],0.994
same,normalized growth,[13],0.958
same,normalized growth,[14],1.01
same,normalized growth,[15],1.05
same,normalized growth,[16],0.927
same,normalized growth,[17],0.987
same,normalized growth,[18],0.995
same,normalized growth,[19],0.992
same,normalized growth,[20],0.98
same,normalized growth,[21],1.02
same,normalized growth,[22],0.984
same,normalized growth,[23],0.983
same,normalized growth,[24],1.01
same,normalized growth,[25],1.02
same,normalized growth,[26],1.01
same,normalized growth,[27],1.04
same,normalized growth,[28],1
Cc1c(S(=O)(=O)c2ccc(Cl)cc2)cnc2cc(C(C)(C)C)nn12,normalized growth,[1],1.01
same,normalized growth,[2],1.02
same,normalized growth,[4],1
same,normalized growth,[5],1.03
same,normalized growth,[6],0.987
same,normalized growth,[7],1.01
same,normalized growth,[8],1.01
same,normalized growth,[9],1.07
same,normalized growth,[10],1.01
same,normalized growth,[29],1.01
same,normalized growth,[11],1.01
same,normalized growth,[13],1.03
same,normalized growth,[14],1.01
same,normalized growth,[15],1.02
same,normalized growth,[16],1.03
same,normalized growth,[17],1.01
same,normalized growth,[18],1.01
same,normalized growth,[19],0.982
same,normalized growth,[30],0.945
same,normalized growth,"S. cerevisiae deletion strains, locus YNL128W, strain TEP1, hits give low values",1.01
same,normalized growth,[20],1
same,normalized growth,[21],1.05
same,normalized growth,[22],1.01
same,normalized growth,[23],1.05
same,normalized growth,[24],1.06
same,normalized growth,[25],1.01
same,normalized growth,[26],0.996
same,normalized growth,[27],1.06
O=[N+]([O-])c1ccc(S(=O)(=O)c2ccccc2)nc1S(=O)(=O)c1ccccc1,normalized growth,"S. cerevisiae deletion strains, locus YAR019C, strain CDC15, hits give low values",0.882 (active)
same,normalized growth,"S. cerevisiae deletion strains, locus YBL105C, strain PKC1, hits give low values",0.914
same,normalized growth,"S. cerevisiae deletion strains, locus YBR135W, strain CKS1, hits give low values",0.903
same,normalized growth,"S. cerevisiae deletion strains, locus YBR136W, strain MEC1, hits give low values",0.93
same,normalized growth,"S. cerevisiae deletion strains, locus YBR160W, strain CDC28, hits give low values",0.915
same,normalized growth,"S. cerevisiae deletion strains, locus YDL017W, strain CDC7, hits give low values",0.942
same,normalized growth,"S. cerevisiae deletion strains, locus YDL028C, strain MPS1, hits give low values",0.972
same,normalized growth,[4],0.922
same,normalized growth,"S. cerevisiae deletion strains, locus YDL108W, strain KIN28, hits give low values",0.94
same,normalized growth,"S. cerevisiae deletion strains, locus YDL132W, strain cdc53, hits give low values",0.931
same,normalized growth,"S. cerevisiae deletion strains, locus YDL214C, strain PRR2, hits give low values",0.393 (active)
same,normalized growth,"S. cerevisiae deletion strains, locus YDR052C, strain DBF4, hits give low values",0.942
same,normalized growth,"S. cerevisiae deletion strains, locus YDR054C, strain cdc34, hits give low values",0.904
same,normalized growth,"S. cerevisiae deletion strains, locus YDR226W, strain ADK1, hits give low values",0.904
same,normalized growth,"S. cerevisiae deletion strains, locus YDR477W, strain SNF1, hits give low values",0.473 (active)
same,normalized growth,"S. cerevisiae deletion strains, locus YER123W, strain YCK3, hits give low values",0.223 (active)
same,normalized growth,"S. cerevisiae deletion strains, locus YER133W, strain GLC7, hits give low values",0.361 (active)
same,normalized growth,"S. cerevisiae deletion strains, locus YFL009W, strain cdc4, hits give low values",0.918
same,normalized growth,"S. cerevisiae deletion strains, locus YFL029C, strain CAK1, hits give low values",0.885
same,normalized growth,"S. cerevisiae deletion strains, locus YFR003C, strain YPI1, hits give low values",0.974
same,normalized growth,"S. cerevisiae deletion strains, locus YFR019W, strain FAB1, hits give low values",0.62 (active)
same,normalized growth,"S. cerevisiae deletion strains, locus YFR028C, strain CDC14, hits give low values",0.893
same,normalized growth,"S. cerevisiae deletion strains, locus YGR040W, strain KSS1, hits give low values",0.443 (active)
same,normalized growth,"S. cerevisiae deletion strains, locus YGR052W, strain FMP48, hits give low values",0.353 (active)
same,normalized growth,"S. cerevisiae deletion strains, locus YGR092W, strain DBF2, hits give low values",0.785
same,normalized growth,[9],0.334 (active)
same,normalized growth,"S. cerevisiae deletion strains, locus YHR079C, strain IRE1, hits give low values",0.88
same,normalized growth,"S. cerevisiae deletion strains, locus YHR082C, strain KSP1, hits give low values",0.364 (active)
same,normalized growth,"S. cerevisiae deletion strains, locus YHR205W, strain SCH9, hits give low values",0.47 (active)
same,normalized growth,"S. cerevisiae deletion strains, locus YIL147C, strain SLN1, hits give low values",0.974
same,normalized growth,"S. cerevisiae deletion strains, locus YJL095W, strain BCK1, hits give low values",0.401 (active)
same,normalized growth,"S. cerevisiae deletion strains, locus YJR016C, strain ILV3, hits give low values",0.936
same,normalized growth,"S. cerevisiae deletion strains, locus YJR066W, strain TOR1 (second series), hits give low values",0.438 (active)
same,normalized growth,"S. cerevisiae deletion strains, locus YJR066W, strain TOR1, hits give low values",0.299 (active)
same,normalized growth,"S. cerevisiae deletion strains, locus YKL048C, strain ELM1, hits give low values",0.948
same,normalized growth,"S. cerevisiae deletion strains, locus YKL101W, strain HSL1, hits give low values",0.777
same,normalized growth,"S. cerevisiae deletion strains, locus YKL193C, strain SDS22, hits give low values",0.871 (active)
same,normalized growth,"S. cerevisiae deletion strains, locus YKL203C, strain TOR2, hits give low values",0.555 (active)
same,normalized growth,"S. cerevisiae deletion strains, locus YLR113W, strain HOG1, hits give low values",0.184 (active)
same,normalized growth,"S. cerevisiae deletion strains, locus YLR133W, strain CKI1, hits give low values",0.691 (active)
same,normalized growth,"S. cerevisiae deletion strains, locus YLR403W, strain SFP1, hits give low values",0.748
same,normalized growth,"S. cerevisiae deletion strains, locus YML070W, strain DAK1, hits give low values",0.433 (active)
same,normalized growth,"S. cerevisiae deletion strains, locus YMR001C, strain CDC5, hits give low values",0.896
same,normalized growth,"S. cerevisiae deletion strains, locus YMR205C, strain PFK2 (second series), hits give low values",0.785
same,normalized growth,"S. cerevisiae deletion strains, locus YMR277W, strain FCP1, hits give low values",0.87 (active)
same,normalized growth,"S. cerevisiae deletion strains, locus YNL006W, strain LST8, hits give low values",0.99
same,normalized growth,"S. cerevisiae deletion strains, locus YNL020C, strain ARK1, hits give low values",0.874
same,normalized growth,"S. cerevisiae deletion strains, locus YNL161W, strain CBK1, hits give low values",0.919
same,normalized growth,"S. cerevisiae deletion strains, locus YNL183C, strain NPR1, hits give low values",0.178 (active)
same,normalized growth,"S. cerevisiae deletion strains, locus YNL207W, strain RIO2, hits give low values",0.916
same,normalized growth,"S. cerevisiae deletion strains, locus YNL222W, strain SSU72, hits give low values",0.915
same,normalized growth,"S. cerevisiae deletion strains, locus YOL078W, strain AVO1, hits give low values",0.879 (active)
same,normalized growth,"S. cerevisiae deletion strains, locus YOL136C, strain PFK27, hits give low values",0.533 (active)
same,normalized growth,"S. cerevisiae deletion strains, locus YOR061W, strain CKA2, hits give low values",0.879
same,normalized growth,"S. cerevisiae deletion strains, locus YOR119C, strain RIO1, hits give low values",0.442 (active)
same,normalized growth,"S. cerevisiae deletion strains, locus YOR231W, strain MKK1, hits give low values",0.809
same,normalized growth,"S. cerevisiae deletion strains, locus YOR329C, strain SCD5, hits give low values",0.973
same,normalized growth,"S. cerevisiae deletion strains, locus YPL153C, strain RAD53, hits give low values",0.729
same,normalized growth,"S. cerevisiae deletion strains, locus YPL204W, strain HRR25, hits give low values",0.706
same,normalized growth,"S. cerevisiae deletion strains, locus YPL209C, strain IPL1, hits give low values",0.913
same,normalized growth,"S. cerevisiae deletion strains, locus YPL256C, strain CLN2, hits give low values",0.293 (active)
same,normalized growth,"S. cerevisiae deletion strains, locus YPR025C, strain CCL1, hits give low values",0.911
same,normalized growth,"S. cerevisiae deletion strains, locus YPR106W, strain ISR1, hits give low values",0.921
same,normalized growth,"S. cerevisiae deletion strains, locus YPR111W, strain DBF20, hits give low values",0.909
same,normalized growth,"S. cerevisiae deletion strains, strain NNK1, hits give low values",0.938
same,normalized growth,"S. cerevisiae deletion strains, strain TSCII, hits give low values",0.872 (active)
O=[N+]([O-])c1ccc(S(=O)(=O)c2ccc(Cl)cc2)cc1O,normalized growth,[1],0.82 (active)
same,normalized growth,[2],0.766 (active)
same,normalized growth,[4],0.715 (active)
same,normalized growth,[5],0.938
same,normalized growth,[6],0.811
same,normalized growth,[7],0.924
same,normalized growth,[8],0.81 (active)
same,normalized growth,[9],0.954
same,normalized growth,[10],0.692 (active)
same,normalized growth,[29],0.832 (active)
same,normalized growth,[11],0.64 (active)
same,normalized growth,[12],0.978
same,normalized growth,[13],0.723 (active)
same,normalized growth,[14],0.822 (active)
same,normalized growth,[15],0.947
same,normalized growth,[16],0.639 (active)
same,normalized growth,[17],0.94
same,normalized growth,[18],0.797 (active)
same,normalized growth,[19],0.814 (active)
same,normalized growth,[20],0.846 (active)
same,normalized growth,[21],0.915
same,normalized growth,[22],0.86 (active)
same,normalized growth,[23],0.94
same,normalized growth,[25],0.709 (active)
same,normalized growth,[26],0.934
same,normalized growth,[27],0.99
same,normalized growth,[28],0.952
O=[N+]([O-])c1cc(Cl)ccc1S(=O)(=O)c1ccccc1,normalized growth,[1],0.987
same,normalized growth,[2],0.996
same,normalized growth,[3],0.994
same,normalized growth,[4],0.98
same,normalized growth,[5],0.999
same,normalized growth,[6],0.97
same,normalized growth,[7],0.969
same,normalized growth,[8],0.993
same,normalized growth,"S. cerevisiae deletion strains, locus YGR229C, strain SMI1, hits give low values",0.98
same,normalized growth,[9],0.836
same,normalized growth,[10],1.02
same,normalized growth,[29],0.978
same,normalized growth,[11],0.995
same,normalized growth,[13],0.634 (active)
same,normalized growth,[14],0.996
same,normalized growth,[15],0.796
same,normalized growth,[16],0.705 (active)
same,normalized growth,[17],0.933
same,normalized growth,[18],0.998
same,normalized growth,[19],0.996
same,normalized growth,[30],0.829
same,normalized growth,[20],0.985
same,normalized growth,[21],0.955
same,normalized growth,[22],0.987
same,normalized growth,[23],0.974
same,normalized growth,[25],0.996
same,normalized growth,[26],0.958
same,normalized growth,[27],0.803
